Shown are actives, neighbours in structure and some others; about 4.7% of the full set was active somewhere.
CCHF vOTU inh: CCHFV vOTU protease inhibitors, primary screen, biochemical, Pep-AMC substrate, fluorescence; Crimean-Congo hemorrhagic fever virus L polyprotein viral ovarian tumor (vOTU) protease …; inhibition, % at 11.5 µM; 0.55% of 370,000 active
GDH-TPI counter-1: GDH-TPI coupling enzyme inhibitors, primary screen, artefact control for M. tuberculosis FBA inhibitor project, biochemical, absorbance, full deck; inhibition, % at 4.8 µM; GDH-TPI coupled enzyme counterscreen, NADH absorbance; 1.2% of 360,000 active
RecA splice inh: Mtb RecA intein splicing inhibitors, primary screen, biochemical, fluorescence, HTS; Protein RecA (Mycobacterium tuberculosis (strain ATCC 25618 / H37Rv)), P9WHJ3; cell-free RecA intein splicing; inhibition, % (concentration not given with the values); 0.75% of 290,000 active; AID 2221, 2009; in the data active = inhibition above about 30%
Target sequence (P9WHJ3 whole entry, looked up, canonical isoform): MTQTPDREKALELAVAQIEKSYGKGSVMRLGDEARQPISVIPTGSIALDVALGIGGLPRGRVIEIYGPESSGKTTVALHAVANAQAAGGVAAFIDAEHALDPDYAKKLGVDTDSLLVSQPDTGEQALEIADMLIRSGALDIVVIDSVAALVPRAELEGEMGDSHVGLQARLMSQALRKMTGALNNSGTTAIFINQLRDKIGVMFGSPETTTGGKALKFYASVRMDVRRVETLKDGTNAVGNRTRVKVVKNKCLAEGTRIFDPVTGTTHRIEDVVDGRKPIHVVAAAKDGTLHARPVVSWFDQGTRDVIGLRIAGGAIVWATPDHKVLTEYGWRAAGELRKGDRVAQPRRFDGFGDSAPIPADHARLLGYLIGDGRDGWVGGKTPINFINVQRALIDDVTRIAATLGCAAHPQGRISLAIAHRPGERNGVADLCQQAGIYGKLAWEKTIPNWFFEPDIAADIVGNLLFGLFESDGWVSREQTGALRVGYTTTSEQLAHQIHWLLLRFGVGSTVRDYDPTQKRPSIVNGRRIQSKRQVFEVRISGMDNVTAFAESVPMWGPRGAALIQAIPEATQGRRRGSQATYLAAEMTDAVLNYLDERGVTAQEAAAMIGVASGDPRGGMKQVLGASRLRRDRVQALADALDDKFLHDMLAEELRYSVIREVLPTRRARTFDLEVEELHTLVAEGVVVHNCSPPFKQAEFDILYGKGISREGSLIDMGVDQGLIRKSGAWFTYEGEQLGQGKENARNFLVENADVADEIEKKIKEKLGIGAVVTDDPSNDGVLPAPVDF
SARS 3CLpro inh: SARS-CoV 3CLpro protease inhibitors, primary screen, biochemical, quenched FRET. recombinant SARS-CoV 3CLpro, quenched FRET peptide cleavage. inhibition, % at 6 µM. 0.14% of 290,000 active. Replicase polyprotein 1ab (Severe acute respiratory syndrome coronavirus), P0C6X7. AID 1706, 2009; in the data active = inhibition above about 12%
Mtb FBA inh: Mtb FBA enzyme inhibitors, primary screen, biochemical, fluorescence, strain H37Rv | Fructose-bisphosphate aldolase (Mycobacterium tuberculosis (strain ATCC 25618 / H37Rv)), … | purified M. tuberculosis FBA, fluorescence read-out | inhibition, % at 1 µM | 2.3% of 360,000 active | AID 588726, 2011; in the data active = inhibition above about 27%
VHR inh abs: VHR1 phosphatase inhibitors, primary screen, biochemical, absorbance, uHTS; AID 1654, 2009; recombinant VHR phosphatase, pNPP absorbance; 0.52% of 290,000 active; inhibition, % at 13.3 µM; Dual specificity protein phosphatase 3 (Homo sapiens), P51452; in the data active = inhibition above about 50%
Mtb FBA confirm: M. tuberculosis aldolase blockers, biochemical, fluorescence, strain H37Rv, confirmation; shares compounds with Mtb FBA inh; purified M. tuberculosis FBA, fluorescence read-out; inhibition, % at 1 µM; 78% of 5,600 active; AID 651616, 2012; in the data active = inhibition above about 27%
GDH-TPI counter-2: GDH-TPI coupling enzyme inhibitors, artefact control for M. tuberculosis FBA inhibitor project, biochemical, fluorescence, high throughput; shares compounds with Mtb FBA inh; 81% of 5,600 active; inhibition, % at 1 µM; GDH-TPI coupled enzyme counterscreen; AID 652141, 2013; in the data active = inhibition above about 10%
A number is an active result; i = inactive; nt = no result shown; + = active, no number. Cut-off read from the data, not from the text of the source, unless noted: active = inhibition above about 30%; inactive = the rest.

SMILES	CCHF vOTU inh	GDH-TPI counter-1	RecA splice inh	SARS 3CLpro inh	Mtb FBA inh	VHR inh abs	Mtb FBA confirm	GDH-TPI counter-2
CC[C@]12c3[nH]c4cc(-c5ccco5)ccc4c3CCN1C(=O)[C@@H](CC(=O)NC(C)(C)C)C[C@@H]2C(=O)N1CCN(C(=O)C2CC2)CC1	i	i	nt	nt	27	nt	63	52
Cc1ccc(C)c(Cc2c(C)nc3c(C(=O)N4CCOCC4)cnn3c2C)c1	i	i	i	i	62	i	nt	+
c1ccc2sc(Nc3nc4cc5c(cc4s3)OCO5)nc2c1	i	i	i	i	29	i	i	i
O=C(NC1=NCCS1)c1cc(-c2cccs2)nc2ccccc12	i	i	i	i	43.6	i	87.3	63.0
CC(C)N1CCN(Cc2cc(F)ccc2-n2cccn2)CC1CCO (stereo unspecified)	i	i	i	i	37.5	i	105.7	81.7
N=c1c(S(=O)(=O)c2ccccc2)cc2c(=O)n3ccccc3nc2n1CC1CCCO1 (stereo unspecified)	i	i	nt	i	68.8	i	+	+
Cn1c(=O)c(=O)n(C)c2cc(S(=O)(=O)N3CCN(Cc4ccc(F)cc4)CC3)ccc21	i	nt	nt	nt	nt	nt	nt	nt
CN1C(c2ccccc2)CC2CN(c3ccccc3)C(=O)C21 (stereo unspecified)	i	nt	nt	nt	nt	nt	nt	nt
Cc1ccc(O)c(C(=O)c2cnn(C(=O)Cc3csc(C)n3)c2)c1	i	i	nt	i	i	i	nt	nt
O=C(NC1CCCC1)C1CCN(C(=O)c2ccccc2Cl)CC1	i	i	i	i	i	i	nt	nt
COc1cccc(CNC(=O)c2ccccc2-c2ccccc2)c1	i	i	i	i	i	i	nt	nt
CCCCNc1c(-c2ccc(OC)c(SC3CCCCC3)c2)nc2ccc(C)cn12	i	i	nt	nt	36	nt	+	161
NC(=S)N/N=C/c1ccc(C(F)(F)F)cc1	i	i	i	i	i	i	nt	nt
COc1ccc(C(=O)c2sc3nc(-c4ccc(OC)cc4)ccc3c2N)cc1	i	i	i	i	34	i	28	31
Clc1ccc(-c2csc(NCC3CCCO3)n2)cc1 (stereo unspecified)	i	nt	nt	nt	nt	nt	nt	nt
COc1ccc(C2NC(=O)c3ccccc3N2)c(OC)c1OC (stereo unspecified)	i	i	nt	nt	77	nt	75	65
COC(=O)C1CCN(C(=O)COC(=O)c2oc3ccc(OC)cc3c2C)CC1	i	i	i	i	51	i	108	103
O=Cc1ccc(OC(=O)Cc2ccc(F)cc2)cc1	nt	nt	i	i	nt	i	nt	nt
CCOCCCNC(=O)c1ccc2c(c1)ncn2C1CCCC1	i	i	i	i	i	i	nt	nt
Cc1ccc2sc(N(CCCN(C)C)C(=O)c3ccc(Br)s3)nc2c1C	i	i	i	i	i	i	nt	nt
COc1ccc(-c2oc3ccccc3c2C(=O)OCc2ccccc2)cc1	i	i	i	i	98.5	i	+	175.4
Cc1ccc(Cn2c(SCCN3CCCCC3)nc3c2c(=O)n(C)c(=O)n3C)cc1	i	i	i	i	62.6	i	i	10.5
Cc1ccc(S(=O)(=O)NCC(=O)OCc2cc(=O)oc3cc(C)ccc23)cc1	i	i	nt	nt	i	nt	nt	nt
COc1ccc2[nH]c3c(c2c1)CCN1C(=O)C(CC(=O)NCc2ccco2)C[C@H](C(=O)N2CCOCC2)[C@@]31CCC1CCCC1 (stereo partly specified)	i	i	nt	nt	i	nt	nt	nt
CSc1ccc(C2NC(=O)c3ccccc3N2)cc1 (stereo unspecified)	i	i	i	nt	48	nt	i	16
SMILES	CCHF vOTU inh	GDH-TPI counter-1	RecA splice inh	SARS 3CLpro inh	Mtb FBA inh	VHR inh abs	Mtb FBA confirm	GDH-TPI counter-2
CCN(C(=O)Cn1nc(C)c([N+](=O)[O-])c1C)c1c(N)n(Cc2ccccc2)c(=O)[nH]c1=O	i	i	i	nt	i	nt	nt	nt
c1cnc2nc(CSc3ncn[nH]3)cn2c1	i	i	i	i	88	i	184	144
Cc1cc(C)c(C#N)c(SCCN2CCCCC2)n1	i	i	i	i	i	i	nt	nt
C[C@H]1CN([C@@H](C)CO)C(=O)CCCn2cc(nn2)CO[C@@H]1CN(C)S(C)(=O)=O	i	i	nt	nt	i	nt	nt	nt
CCc1ccc([C@@H]2C[C@H]3[C@@H](CN2S(=O)(=O)c2ccc(C)cc2)C(=O)C[C@@H](c2ccccc2)N3S(=O)(=O)c2ccc(C)cc2)cc1	i	i	nt	nt	i	nt	nt	nt
Cc1ccc(S(=O)(=O)Cc2cn3cccnc3n2)cc1	i	i	i	i	92	i	50	32
CCOC(=O)Nc1ccc2c(COC(=O)c3ccccc3O)cc(=O)oc2c1	i	i	i	i	56	i	38	32
COc1ccc(-c2nnc(-c3cc4c(ccc5ccccc54)oc3=O)o2)cc1	i	i	i	i	i	i	nt	nt
O=C(NCc1ccccc1)[C@@H]1CCCN1C(=O)[C@H]1CCCN1C(=O)C1CCCCC1	i	nt	nt	nt	nt	nt	nt	nt
CCOc1ccc2oc(C(=O)OCC(=O)NC3CC3)c(C)c2c1	i	i	i	i	40	i	62	47
CCN1CCN(c2cc(-c3ccccc3)nc3cc(-c4cccc(F)c4)nn23)CC1	i	i	i	i	41.7	i	75.8	53.3
CCCCN1CCN(C2=NC(=O)N(c3ccc(Br)cc3)C(=O)C2)CC1	i	nt	nt	nt	nt	nt	nt	nt
COc1ccc2c(c1)c1ncn(CCN3CCCCC3)c(=O)c1n2C	i	i	i	i	100	i	107	88
CC(=O)N1CCN(c2cc3c(cc2F)c(=O)c(C(=O)O)cn3C2CC2)CC1	i	i	i	i	30	i	187	140
Clc1ccccc1-c1cccc2nccn12	i	i	nt	nt	34.9	nt	i	i
COC(=O)C1=C(C)N(Cc2ccc(C(F)(F)F)cc2)C(=NCc2ccccc2C(F)(F)F)NC1c1ccc(Cl)cc1 (stereo unspecified)	i	nt	nt	nt	nt	nt	nt	nt
CCOc1ccc(CCNC(=O)COC(=O)c2cc([N+](=O)[O-])ccc2N2CCOCC2)cc1OCC	i	i	i	i	i	i	nt	nt
OC[C@@H](O)[C@@H](O)[C@H](O)[C@H](O)CO	i	i	i	nt	i	nt	nt	nt
O=C(Cn1nnc(-c2ccncc2)n1)Nc1ccc(Oc2ccccc2)cc1	i	nt	nt	nt	nt	nt	nt	nt
CC(C)CCOCc1nc2sc3c(c2c(=O)[nH]1)CCC(C)C3 (stereo unspecified)	i	i	i	i	i	i	nt	nt
CCCCn1c(-c2csc3ccccc23)n[nH]c1=S	i	i	i	i	i	i	nt	nt
COc1ccccc1C(=O)NC(CCSC)C(=O)NC1CCCCCC1 (stereo unspecified)	i	i	i	i	i	i	nt	nt
O=C(CCn1cnc2ccccc2c1=O)Nc1cccc(Cl)c1	i	i	i	i	i	i	nt	nt
